Test results: the supplement of paper PMC10477191
± gives the standard deviation of the averaged measurements.

Tested on: Drosophila ezoana antennal basiconic sensillum ab6
Experiment: odor-evoked OSN spike response (post minus pre-stimulus); higher = stronger neuronal excitation
Conditions: odor dilution: 10^-4
Description: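 Single sensillum recordings from antennal basiconic sensilla of D. ezoana. A 500 ms pulse of odorant (10^-4 in mineral oil or DMSO) was delivered; the response is the change in action potential frequency between the 1 s pre- and post-stimulus windows (spikes/s).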

Structure (SMILES) | odor-evoked OSN spike response [spikes/s]
COc1ccccc1O [guaiacol] | 123 ± 36
OCCc1ccccc1 [2-phenylethanol] | 53 ± 31
C/C=C/C(=O)OCC [Ethyl crotonate] | 71.1 ± 37
CCCCCC(=O)OCC [ethyl hexanoate] | 52.2 ± 20
CCCC(=O)OCC [ethyl butanoate] | 52.1 ± 29
CC(=O)CCC=C(C)C [6-methyl-5-hepten-2-one] | 58.1 ± 30
CCOC(=O)c1ccccc1 [ethyl benzoate] | 66.1 ± 26
CCCCCCO [1-hexanol] | 77.5 ± 29
CCOC(=O)CC(C)O (stereo not given) [Ethyl-3-hydroxybutyrate] | 93.1 ± 33
C=CC(O)CCCCC (stereo not given) [1-octen-3-ol] | 143 ± 47
CCOC(=O)C(C)O (stereo not given) [Ethyl lactate] | 58 ± 18
CCCCCCCC(C)O (stereo not given) [2-nonanol] | 55.7 ± 33
CCCCCC(C)=O [2-heptanone] | 60.9 ± 21
CCCCCOC(C)=O [pentyl acetate] | 67.9 ± 20
Oc1ccccc1 [phenol] | 73 ± 38
COC(=O)c1ccccc1O [Methyl salicylate] | 58.3 ± 32
CCCCCCCC(C)=O [2-nonanone] | 54.7 ± 22
CCCCC(C)O (stereo not given) [2-hexanol] | 67.3 ± 33
CCOC(C)=O [Ethyl acetate] | 55.2 ± 25
CC(=O)C(C)O (stereo not given) [acetoin] | 69.8 ± 40
